Active and inactive are the calls of the source. Rule for the calls: active = hit-call score of the fitted dose curve at least 0.9, where 1 is the maximum; inactive = score below 0.9.
Test: Tanguay_ZF_120hpf_EDEM: Oregon State University Tanguay Lab 120 Hour Post-fertilization zebrafish Assay for Edema Malformation (AID 2284400)
Protocol: Tanguay_ZF_120hpf is a whole embryo, multiplexed endpoint assay using zebrafish larvae exposed for 120 hours post fertilization on a 96-well plate.Tanguay_ZF_120hpf_EDEM is one of one assay component(s) measured or calculated from the Tanguay_ZF_120hpf assay. It is designed to make measurements of zebrafish development as detected with brightfield microscopy of developing zebrafish embryos.Data from the assay component Tanguay_ZF_120hpf_EDEM was analyzed into 1 assay endpoints. This assay endpoint, Tanguay_ZF_120hpf_EDEM, was analyzed in the positive analysis fitting direction relative to DMSO as the negative control and baseline of activity. Using a type of morphology reporter, gain-of-signal activity can be used to understand changes in developmentals as they relate to the whole embryo. To generalize the intended target to other relatable targets, this assay endpoint is annotated to the zebrafish development intended target family, where the subfamily is embryonic edema.
Zebrafish husbandry: Tropical 5D wild-type adult zebrafish were housed in at an approximate density of 1000 per 100 gallon tank at the Sinnhuber Aquatic Research Laboratory, Oregon State University, Corvallis, OR. Each tank was kept at standard laboratory conditions of 28C on a 14-h light/10-h dark photoperiod in fish water consisting of reverse osmosis water supplemented with a commercially available salt (Instant Ocean). Spawning funnels were placed into the tanks the night prior, and embryos were collected and staged. To increase bioavailability, the chorion was enzymatically removed using pronase (63.6mg/ml, >/= 3.5U/mg, Sigma-Aldrich: P5147) at 4 hours post fertilization (hpf) using a custom automated dechorionator.Chemical exposures: Six hpf dechorionated embryos were placed 1 embryo per well in a 96-well plate prefilled with 90 ul of EM using automated embryo placement systems (AEPS). Ten microliters of each row of dilution plate 2 was added to 2 exposure plates. The final DMSO concentration used was 0.64% (vol/vol). Thirty-two embryos were also exposed to 5uM trimethyltin chloride (positive control). Plates were sealed to prevent evaporation and foil covered to reduce light exposure and kept in a 28C incubator. Embryos were statically exposed until 120 hpf. At 24 hpf, embryos were assessed for photomotor response using a custom photomotor response analysis tool (PRAT) and for developmental toxicity endpoints (MO24: mortality at 24 hpf, DP: developmental progression, SM: spontaneous movement, and NC: notochord distortion). At 120 hpf, locomotor activity was measured using Viewpoint Zebralab and assessed for 13 endpoints. Zebrafish acquisition and analysis program (ZAAP), a custom program designed to inventory, acquire, and manage zebrafish data, was used to collect developmental endpoints as either present or absent (i.e., binary responses were recorded). If mortality occurred for an embryo (at either 24 or 120 hpf), the non-mortality endpoints were not measured.

SMILES	outcome	AC50
O=S(=O)(O)CCC(F)(F)C(F)(F)C(F)(F)C(F)(F)F	inactive	–
FC(F)(F)C(F)(F)C(F)(F)CC1CO1 (configuration not stated)	inactive	–
O=C(O)C(F)(F)C(F)(F)C(F)(F)OC(F)(C(F)(F)F)C(F)(F)F	inactive	–
NC(=O)C(F)(F)C(F)(F)C(F)(F)F	inactive	–
O=C(O)C(F)(F)C(F)(F)C(F)(F)OC(F)(F)F	inactive	–
OCCCCC(F)(F)C(F)(F)C(F)(F)C(F)(F)F	inactive	–
OCC(O)CC(F)(F)C(F)(F)C(F)(F)C(F)(F)F (configuration not stated)	inactive	–
O=C(O)C(F)(F)C(F)(F)C(F)(F)C(=O)O	inactive	–
CN(C(=O)C(F)(F)C(F)(F)C(F)(F)F)[Si](C)(C)C	inactive	–
O=C(O)CCC(F)(F)C(F)(F)C(F)(F)C(F)(F)C(F)(F)C(F)(F)C(F)(F)F	inactive	–
NS(=O)(=O)C(F)(F)C(F)(F)C(F)(F)C(F)(F)C(F)(F)C(F)(F)F	inactive	–
OCC(F)(F)C(F)(F)C(F)(F)C(F)(F)C(F)(F)C(F)(F)C(F)(F)C(F)(F)CO	inactive	–
OCC(F)(F)C(F)(F)C(F)(F)C(F)(F)C(F)(F)C(F)(F)CO	inactive	–
FC(F)(F)C(F)(F)C(F)(F)C(F)(F)C(F)(F)C(F)(F)CC[Si](Cl)(Cl)Cl	inactive	–
CCOC(=O)CC(=O)C(F)(F)C(F)(F)F	inactive	–
CCN(CCO)S(=O)(=O)C(F)(F)C(F)(F)C(F)(F)C(F)(F)C(F)(F)C(F)(F)C(F)(F)C(F)(F)F	inactive	–
C=CC(=O)OCCC(F)(F)C(F)(F)C(F)(F)C(F)(F)F	inactive	–
O=S(=O)(OCC(F)(F)F)C(F)(F)C(F)(F)C(F)(F)C(F)(F)F	inactive	–
COC(F)(C(F)F)C(F)(F)F (configuration not stated)	inactive	–

SMILES	outcome	AC50
NC(=O)C(F)(F)C(F)(F)C(F)(F)C(F)F	inactive	–
C=CC(=O)OCC(F)(F)C(F)(F)C(F)(F)COC(=O)C=C	–	20.9 µM (active)
O=C(O)CCC(F)(F)C(F)(F)C(F)(F)F	inactive	–
OCC(O)CC(F)(F)C(F)(F)C(F)(F)C(F)(F)C(F)(F)C(F)(F)C(F)(F)C(F)(F)F (configuration not stated)	–	5.23 µM (active)
NC(=O)C(F)(F)C(F)(F)C(F)(F)C(F)(F)C(N)=O	inactive	–
OCC(F)(F)C(F)(F)C(F)(F)CO	inactive	–
OC(O)C(F)(F)C(F)(F)F	inactive	–
C[Si](Cl)(Cl)CCC(F)(F)C(F)(F)C(F)(F)C(F)(F)C(F)(F)C(F)(F)F	inactive	–
O=S(=O)(O)CCC(F)(F)C(F)(F)C(F)(F)C(F)(F)C(F)(F)C(F)(F)C(F)(F)C(F)(F)F	inactive	–
NC(O)(C(F)(F)F)C(F)(F)F	inactive	–
CNS(=O)(=O)C(F)(F)C(F)(F)C(F)(F)C(F)(F)C(F)(F)C(F)(F)C(F)(F)C(F)(F)F	–	47.8 µM (active)
FC(F)(F)C(F)(F)C(F)(F)C(F)(F)C(F)(F)C(F)(F)C(F)(F)CCI	inactive	–
CO[Si](C)(CCC(F)(F)C(F)(F)C(F)(F)C(F)(F)C(F)(F)C(F)(F)F)OC	inactive	–
O=C(F)C1(F)C(F)(F)C(F)(F)C(F)(F)C(F)(F)C1(F)F	inactive	–
NC(=O)C(F)(F)C(F)(F)C(F)(F)C(F)(F)C(F)(F)C(F)(F)C(F)(F)F	inactive	–
O=S(=O)(Cl)C(F)(F)C(F)(F)C(F)(F)C(F)(F)C(F)(F)C(F)(F)C(F)(F)C(F)(F)F	inactive	–
C=CC(=O)OCC(F)(F)C(F)(F)C(F)(F)C(F)(F)C(F)(F)C(F)(F)C(F)(F)C(F)F	inactive	–
OCCCC(F)(F)C(F)(F)C(F)(F)C(F)(F)C(F)(F)C(F)(F)C(F)(F)C(F)(F)F	inactive	–
